Compound activity (PubChem BioAssay)
Six1-Eya2 inh: blocks human Six1 binding to Eya2. Q15475+O00167. AlphaScreen GST-Six1/His-Eya2 binding, biochemical; stronger effect = lower value. activity change, % (test concentration not listed). 0.56% of 360,000 active. AID 651725; in the data active = activity change below about -65%; inconclusive = mostly about -30% to -63%
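GST-Six1 + His-Eya2 (5X stock: 250/500 nM); Tris pH 8.0, 300 mM NaCl, 0.05% BSA, 0.02% Tween 20; GSH donor/Ni acceptor beads; 1 h 37 °C dark; AlphaScreen readout.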
BAZ2B block: inhibitors of human BAZ2B bromodomain. Q9UIF8. AlphaScreen BAZ2B-H3K14Ac peptide displacement. Potency, µM (series often up to 114 µM), actives largely listed as inhibitors. 4.4% of 360,000 active; note: nearly all actives have a fitted effect of over 60% in size
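AlphaScreen luminescence quantifies BAZ2B engagement of H3K14Ac peptide; the protein and biotinylated peptide are both at 50 nM final, buffer PBS pH 7.4 with 0.01% Tween-20, all steps at room temperature.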
JMJD2A Tudor inh: blocks the human JMJD2A Tudor domain | AlphaScreen JMJD2A-Tudor / H3K4me3 peptide binding | Potency, µM (series often up to 114 µM), usual class: inhibitors | 4.4% of 390,000 active; note: nearly all actives have a fitted effect of over 50% in size
G9a block: blocks human histone lysine methyltransferase G9a; Q96KQ7; G9a H3K9 monomethylation, AlphaScreen, 2 h; Potency, µM (top dose mostly 102 µM), actives largely listed as inhibitors; 8.8% of 350,000 active; AID 504332; note: nearly all actives have a fitted effect of over 75% in size
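Using a bead-based AlphaScreen, monomethylated H3K9 product from 2 h room-temperature reactions (G9a 20 nM, peptide 500 nM, SAM 20 uM) was detected with 0.5 ug/mL rabbit anti-H3K9me1 antibody.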
CtBP-E1A inh: blocks the CtBP interaction with E1A | 0.49% of 340,000 active | AlphaScreen GST-E1A/His-CtBP binding, 1536-well; stronger effect = lower value | activity change, % (concentration not given with the values); in the data active = activity change below about -65%; inconclusive = mostly about -30% to -63%
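GST-E1A and His-tagged CtBP (125 nM each as 5X stock) were preincubated with pin-transferred compound for 2 h at 37 °C in the dark, then glutathione donor and nickel acceptor beads were added for 1 h before AlphaScreen reading.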
HP1b binding inh: blocks HP1-beta chromodomain binding to methylated histone tails. 0.56% of 390,000 active. AlphaScreen HP1-beta / biotin-H3K9me3 peptide binding. Potency, µM (titrated, usually from 114 µM), actives largely listed as inhibitors. P83916; note: nearly all actives have a fitted effect of over 70% in size
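HP1-beta protein (50 nM final) preincubated 30 min at room temperature with biotinylated H3(1-18)K9me3 peptide (50 nM) in PBS pH 7.4, 0.01% Tween-20, then compound added for 30 min. AlphaScreen streptavidin donor/nickel chelate acceptor beads (10 ug/mL final), 30 min dark, luminescence read.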
Each line names hits and unclear results; the compound was inactive in the other large screens. Compounds with a hit are over-represented: about 10% of the library has one in this group of screens. Unless noted, calls come from the whole dose curve; as a rule, active = well fitted inhibition curve with a large enough effect; inconclusive = small, poorly fitted or top-dose-only effect; inactive = no such curve, though single readings can be large or run the other way.

CCCCOC(=O)Sc1nc2ccccc2o1	G9a block 25.1µM
CC(C)NC[C@@H](O)COc1ccc(COCCOC(C)C)cc1	none (no result: Six1-Eya2 inh, BAZ2B block, JMJD2A Tudor inh, CtBP-E1A inh, HP1b binding inh)
O=[N+]([O-])c1ccc(N/N=C/c2sc(N3CCOCC3)nc2-c2ccccc2)c(S(=O)(=O)Nc2ccccc2Cl)c1	BAZ2B block inconclusive, G9a block 71µM (no result: CtBP-E1A inh)
COC(=O)c1cc(NS(=O)(=O)c2ccc(Cl)c(N3C(=O)c4ccc(C(=O)O)cc4C3=O)c2)cc(C(=O)OC)c1	BAZ2B block 0.79µM
CC(C)(C)OC(=O)N/N=C\c1ccc[nH]1	none
COc1ccc(NC(=O)CSc2nnnn2C2CCCC2)cc1S(=O)(=O)N1CCOCC1	none (no result: BAZ2B block, JMJD2A Tudor inh, G9a block, HP1b binding inh)
COc1ccc(-c2cn3nc(N4CCCC(C(=O)Nc5cccc(Cl)c5C)C4)sc3n2)cc1 (stereo unspecified)	none (no result: Six1-Eya2 inh, CtBP-E1A inh)
CCC(=O)N(Cc1ccc(S(N)(=O)=O)cc1)C1CC(=O)N(c2ccc(OC)cc2)C1=O (stereo unspecified)	G9a block 8.9µM
CCN(CC(=O)Nc1c(C(=O)OC)[nH]c2ccc(C)cc12)c1ccc2c(c1)OCO2	Six1-Eya2 inh inconclusive, BAZ2B block 40µM, JMJD2A Tudor inh 45µM, G9a block 35µM, CtBP-E1A inh inconclusive
O=S(=O)(/C=C/c1ccccc1)NCc1ccccc1Cl	none
CCOc1ccccc1N1CCN(Cc2ccco2)CC1	BAZ2B block 50.1µM, JMJD2A Tudor inh 3.55µM, HP1b binding inh inconclusive
Cn1nc(C(=O)NCc2ccc(F)cc2)c2c1-c1ccccc1SC2	BAZ2B block 10µM, JMJD2A Tudor inh 28µM, G9a block 14µM, HP1b binding inh inconclusive (no result: Six1-Eya2 inh, CtBP-E1A inh)
COc1cc(Br)cc(/C=N/NC(=O)Cc2ccc(C(F)(F)F)cc2[N+](=O)[O-])c1O	JMJD2A Tudor inh 89µM
CN(C)c1ccc(/C=C(/NC(=O)c2ccccc2)C(=O)NCCCn2ccnc2)cc1	BAZ2B block 35.5µM (no result: CtBP-E1A inh)
CCOc1ccc(C(=O)NCC(=O)OCCCOC(=O)CNC(=O)c2ccc(OCC)cc2)cc1	none
CC(=O)c1cc2c(cc1NC(=O)c1ccccc1C)OCO2	none (no result: Six1-Eya2 inh, JMJD2A Tudor inh, CtBP-E1A inh, HP1b binding inh)
O=C1CC(c2ccco2)CC(O)=C1C=Nc1cc(Cl)cc(Cl)c1 (stereo unspecified)	BAZ2B block inconclusive, JMJD2A Tudor inh inconclusive, G9a block 10µM
COC(=O)c1cc2n3ccccc3c(C)c(-c3ccccc3)c-2c1C(=O)OC	BAZ2B block 45µM, JMJD2A Tudor inh inconclusive, G9a block 45µM, CtBP-E1A inh inconclusive, HP1b binding inh inconclusive
Cc1ccc(-c2nnc(NC(=O)c3ccc4c(c3)OCCO4)o2)c(C)c1	none (no result: Six1-Eya2 inh, CtBP-E1A inh)
Cc1ccccc1Nc1nnc(SCc2cc([N+](=O)[O-])cc3c2OCOC3)s1	G9a block inconclusive
COc1ccc(/C=N/N=C2\SC(CC(=O)O)C(=O)N2c2ccccc2)c(OC)c1 (stereo unspecified)	none
Oc1ccccc1/C=N/n1c(COc2ccccc2)n[nH]c1=S	JMJD2A Tudor inh 79µM, G9a block 2.5µM, HP1b binding inh inconclusive
COc1ccc(CCN(C)C(=O)CN2C(=O)c3ccccc3S2(=O)=O)cc1OC	JMJD2A Tudor inh 79.4µM, G9a block inconclusive, HP1b binding inh inconclusive
CN(CC(=O)Nc1ccccc1Cl)C(=O)Cn1cc(C(F)(F)F)cc(Cl)c1=O	G9a block 45µM
COC(=O)C1=C(C)NC(=O)/C1=C\c1cc(C)n(-c2c(C)cccc2C)c1C	BAZ2B block 32µM, JMJD2A Tudor inh 32µM, G9a block 10µM, HP1b binding inh inconclusive
Cc1ccc(NC(=S)Nc2cc(C(=O)O)ccc2N2CC3CC(C2)c2cccc(=O)n2C3)cc1C (stereo unspecified)	G9a block 39.8µM
CCCS(=O)(=O)NCc1cn2c(C)csc2n1	G9a block 56.2µM
CCC(C(=O)OCC(=O)N1CCN(S(=O)(=O)c2ccc(C)cc2C)CC1)c1ccccc1 (stereo unspecified)	none
O=C(CNC(=S)N(Cc1ccccc1)Cc1ccccc1F)NCCc1ccc(Cl)cc1	none
Cc1ccc(-c2ccc(/C=N/NC(N)=S)o2)cc1	G9a block 8.9µM, HP1b binding inh inconclusive
Cc1ccc(S(=O)(=O)CCN2CCN(c3ccccc3)CC2)cc1	none
CCOc1ccccc1N1CCN(C(=O)c2ccccc2OCc2c(C)noc2C)CC1	none (no result: CtBP-E1A inh)
Cc1cc2nc(-c3ccc(SCc4ccc(C(=O)O)cc4)nc3)[nH]c2cc1C	Six1-Eya2 inh inconclusive, BAZ2B block 32µM, JMJD2A Tudor inh inconclusive, G9a block 32µM
CC1CC(=O)NC(=O)N1Cc1ccccc1 (stereo unspecified)	none (no result: BAZ2B block, G9a block)
CCc1ccc[n+](-c2[nH]c(=O)sc2/C=N/N=C(\[O-])c2ccncc2)c1	BAZ2B block inconclusive, G9a block 40µM
CCc1nc2c(OCC(=O)C(C)(C)C)cccn2c1N(C)C(=O)C(C)C	none (no result: BAZ2B block, JMJD2A Tudor inh, G9a block, HP1b binding inh)
CCc1nc2ccc(C(=O)NCCCn3ccnc3)cn2c1N(C)C(=O)C1CCCCC1	none (no result: BAZ2B block, JMJD2A Tudor inh, G9a block, HP1b binding inh)
Cc1ccc2nc(SCC(=O)c3c(N)n(C4CC4)c(=O)[nH]c3=O)[nH]c2c1	G9a block 18µM, HP1b binding inh inconclusive
CCN(CC)C(=O)c1sc(NC(=O)c2ccc3c(c2)OCO3)c(C(N)=O)c1C	Six1-Eya2 inh inconclusive, CtBP-E1A inh inconclusive (no result: G9a block)
COc1cc(NC(=O)Cn2ccn(-c3cc(C)cc(C)c3)c(=O)c2=O)cc(OC)c1	none (no result: Six1-Eya2 inh, CtBP-E1A inh)
CN(Cc1cnn(C)c1)S(=O)(=O)c1cccc([N+](=O)[O-])c1	none
CCn1c(C)c(P(=O)(N2CCOCC2)N2CCOCC2)c2ccccc21	none
